# Source: PubChem BioAssay (NCATS)
# Records with an inconclusive call do not appear. A call without a number means that no potency is given here. A number with no mark means an inactive call. Activity calls are given as the source filed them. The call rests on the fitted dose curve.
# Tests used:
# [1] = Primary qHTS for inhibitors of SARS-S pseudo-typed particle cell entry (AID 1479145); further: nearly all actives have a fitted effect of over 45% in size; further: potency means the concentration at half of the fitted maximal effect; on activity change, negative = inhibition: series mostly up to about 57 µM
# [2] = Primary qHTS for Huh7 cytotoxicity: counterscreen for inhibitors of MERS-S pseudotyped particle cell entry (AID 1479147)
# [3] = Primary qHTS for inhibitors of MERS-S pseudo-typed particle cell entry (AID 1479149); further: nearly all actives have a fitted effect of over 60% in size; further: potency means the concentration at half of the fitted maximal effect; on activity change, negative = inhibition: series mostly up to about 57 µM
# [4] = Primary qHTS for Vero E6 cytotoxicity: counterscreen for inhibitors of SARS-S pseudo-typed particle cell entry (AID 1479150)
compound,measurement,setting,value
CCn1ccc(NS(=O)(=O)c2ccc(N)cc2)nc1=O,Potency,[1],inactive
same,Potency,[2],inactive
same,Potency,[3],inactive
same,Potency,[4],inactive
CN/C(=C\[N+](=O)[O-])NCCSCc1csc(CN(C)C)n1,Potency,[1],inactive
same,Potency,[2],inactive
same,Potency,[3],inactive
same,Potency,[4],inactive
Cc1nnc(NS(=O)(=O)c2ccc(N)cc2)s1,Potency,[1],inactive
same,Potency,[2],inactive
same,Potency,[3],inactive
same,Potency,[4],inactive
CCCCCCCCCCCCSCCOCCO,Potency,[1],inactive
same,Potency,[2],inactive
same,Potency,[3],inactive
same,Potency,[4],inactive
CCn1cc(C(=O)O)c(=O)c2cnc(N3CCCC3)nc21,"activity change, negative = inhibition",[1],-4.52% [at 11.4 µM]
same,outcome,[2],inactive [at 11.4 µM]
same,outcome,[3],inactive [at 11.4 µM]
same,outcome,[4],inactive [at 11.4 µM]
CCCCCCOc1ccccc1C(N)=O,Potency,[1],inactive
same,Potency,[2],inactive
same,Potency,[3],20 µM (active)
same,Potency,[4],inactive
NS(=O)(=O)c1ccc(Cl)c(S(N)(=O)=O)c1,Potency,[1],inactive
same,Potency,[2],inactive
same,Potency,[3],inactive
same,Potency,[4],inactive
CC(=O)Nc1ccc(OC(=O)c2ccccc2OC(C)=O)cc1,Potency,[1],inactive
same,Potency,[2],inactive
same,Potency,[3],inactive
same,Potency,[4],inactive
CC(C)=CCC/C(C)=C/CO,Potency,[1],inactive
same,Potency,[2],inactive
same,Potency,[3],inactive
same,Potency,[4],inactive
CCN1CCN(C(=O)N[C@@H](C(=O)N[C@@H]2C(=O)N3[C@@H]2SC(C)(C)[C@H]3C(=O)O)c2ccccc2)C(=O)C1=O,Potency,[1],inactive
same,Potency,[2],inactive
same,Potency,[3],inactive
same,Potency,[4],inactive
Cc1cc(C)c(NC(=O)CN(CC(=O)O)CC(=O)O)c(C)c1Br,Potency,[1],inactive
same,Potency,[2],inactive
same,Potency,[3],inactive
same,Potency,[4],inactive
CCCc1c2oc(C(=O)O)cc(=O)c2cc2c(=O)cc(C(=O)O)n(CC)c12,Potency,[1],inactive
same,Potency,[2],inactive
same,Potency,[3],inactive
same,Potency,[4],inactive
Nc1ccc(S(N)(=O)=O)cc1,Potency,[1],inactive
same,Potency,[2],inactive
same,Potency,[3],inactive
same,Potency,[4],inactive
COc1nccnc1NS(=O)(=O)c1ccc(N)cc1,Potency,[1],inactive
same,Potency,[2],inactive
same,Potency,[3],inactive
same,Potency,[4],inactive
O=C(c1ccccc1)C(O)c1ccccc1 (stereo not given),Potency,[1],inactive
same,Potency,[2],inactive
same,Potency,[3],inactive
same,Potency,[4],inactive
COc1cnc(NS(=O)(=O)c2ccc(N)cc2)nc1,Potency,[1],inactive
same,Potency,[2],inactive
same,Potency,[3],inactive
same,Potency,[4],inactive
CC[N+](C)(CC)CCOC(=O)C1c2ccccc2Oc2ccccc21,Potency,[1],inactive
same,Potency,[2],inactive
same,Potency,[3],inactive
same,Potency,[4],inactive
O=C(O)/C=C\C(=O)O,Potency,[1],inactive
same,Potency,[2],inactive
same,Potency,[3],inactive
same,Potency,[4],inactive
Nc1ccc(S(=O)(=O)Nc2ccc(Cl)nn2)cc1,Potency,[1],inactive
same,Potency,[2],inactive
same,Potency,[3],inactive
same,Potency,[4],inactive
O=C(O)c1cc(N=Nc2ccc(O)c(C(=O)O)c2)ccc1O,Potency,[1],inactive
same,Potency,[2],inactive
same,Potency,[3],inactive
same,Potency,[4],inactive
CC(C)(O/N=C(\C(=O)N[C@@H]1C(=O)N2C(C(=O)[O-])=C(C[n+]3ccccc3)CS[C@H]12)c1csc(N)n1)C(=O)O,Potency,[1],inactive
same,Potency,[2],inactive
same,Potency,[3],inactive
same,Potency,[4],inactive
O=C(O)c1cc(=O)[nH]c(=O)[nH]1,Potency,[1],inactive
same,Potency,[2],inactive
same,Potency,[3],inactive
same,Potency,[4],inactive
COC(=O)N/N=C/c1c[n+]([O-])c2ccccc2[n+]1[O-],Potency,[1],inactive
same,Potency,[2],inactive
same,Potency,[3],inactive
same,Potency,[4],inactive
CCCN1CCCC[C@H]1C(=O)Nc1c(C)cccc1C,Potency,[1],inactive
same,Potency,[2],inactive
same,Potency,[3],inactive
same,Potency,[4],inactive
CCc1cccc(CC)c1NC(=O)CN(CC(=O)O)CC(=O)O,Potency,[1],inactive
same,Potency,[2],inactive
same,Potency,[3],inactive
same,Potency,[4],inactive
O=C(O)Cc1sc(-c2ccccc2)nc1-c1ccc(Cl)cc1,Potency,[1],inactive
same,Potency,[2],inactive
same,Potency,[3],inactive
same,Potency,[4],inactive
C[N+](C)(CCOc1ccccc1)Cc1cccs1,Potency,[1],inactive
same,Potency,[2],inactive
same,Potency,[3],inactive
same,Potency,[4],inactive
CCOC(=O)C1=C(C)NC(C)=C(C(=O)OC)C1c1cccc([N+](=O)[O-])c1 (stereo not given),Potency,[1],inactive
same,Potency,[2],inactive
same,Potency,[3],inactive
same,Potency,[4],inactive
Cc1c(I)c(=O)n(-c2ccccc2)n1C,Potency,[1],inactive
same,Potency,[2],inactive
same,Potency,[3],inactive
same,Potency,[4],inactive
NS(=O)(=O)c1cc(C(=O)O)cc(N2CCCC2)c1Oc1ccccc1,Potency,[1],inactive
same,Potency,[2],inactive
same,Potency,[3],inactive
same,Potency,[4],inactive
Oc1cccc(O)c1,Potency,[1],inactive
same,Potency,[2],inactive
same,Potency,[3],inactive
same,Potency,[4],inactive
O=C(COCCOCCOCC(=O)Nc1c(I)cc(I)c(C(=O)O)c1I)Nc1c(I)cc(I)c(C(=O)O)c1I,Potency,[1],inactive
same,Potency,[2],inactive
same,Potency,[3],inactive
same,Potency,[4],inactive
CCCCCCCCCCCCCCCCO,Potency,[1],inactive
same,Potency,[2],inactive
same,Potency,[3],inactive
same,Potency,[4],inactive
S=P(N1CC1)(N1CC1)N1CC1,outcome,[1],inactive [at 0.573 µM]
same,"activity change, negative = cytotoxicity",[2],-8.32% [at 0.573 µM]
same,"activity change, negative = inhibition",[3],3.72% [at 0.573 µM]
same,"activity change, negative = cytotoxicity",[4],-9.38% [at 0.573 µM]
CC(C(=O)O)c1ccc2c(c1)[nH]c1ccc(Cl)cc12 (stereo not given),Potency,[1],inactive
same,Potency,[2],inactive
same,Potency,[3],inactive
same,Potency,[4],inactive
Nc1ccc(S(=O)(=O)Nc2ccnn2-c2ccccc2)cc1,Potency,[1],inactive
same,Potency,[2],inactive
same,Potency,[3],inactive
same,Potency,[4],inactive
CC1(C)O[C@@H]2C[C@H]3[C@@H]4CCC5=CC(=O)C=C[C@]5(C)[C@@H]4[C@@H](O)C[C@]3(C)[C@]2(C(=O)CO)O1,Potency,[1],inactive
same,Potency,[2],inactive
same,Potency,[3],inactive
same,Potency,[4],inactive
Cc1onc(-c2ccccc2)c1-c1ccc(S(N)(=O)=O)cc1,Potency,[1],inactive
same,Potency,[2],inactive
same,Potency,[3],inactive
same,Potency,[4],inactive
Cn1nnc2c(C(N)=O)ncn2c1=O,Potency,[1],inactive
same,Potency,[2],inactive
same,Potency,[3],inactive
same,Potency,[4],inactive
Cc1cccc(C)c1OCC(=O)N[C@@H](Cc1ccccc1)[C@@H](O)C[C@H](Cc1ccccc1)NC(=O)[C@H](C(C)C)N1CCCNC1=O,Potency,[1],inactive
same,Potency,[2],inactive
same,Potency,[3],inactive
same,Potency,[4],inactive
NC[C@H]1O[C@H](O[C@H]2[C@H](O[C@@H]3O[C@H](CO)[C@@H](O)[C@H]3O)C(O)[C@H](N)C[C@@H]2N)[C@H](N)[C@@H](O)[C@@H]1O (stereo not given in full),outcome,[1],inactive [at 11.4 µM]
same,outcome,[2],inactive [at 11.4 µM]
same,outcome,[3],inactive [at 11.4 µM]
same,"activity change, negative = cytotoxicity",[4],0.563% [at 11.4 µM]
CN1CCC[C@@H]1c1cccnc1,Potency,[1],inactive
same,Potency,[2],inactive
same,Potency,[3],inactive
same,Potency,[4],inactive
Cc1cc2c(cc1CC(=O)c1sccc1S(=O)(=O)Nc1onc(C)c1Cl)OCO2,Potency,[1],inactive
same,Potency,[2],inactive
same,Potency,[3],inactive
same,Potency,[4],inactive
COc1ccc2cccc(CCNC(C)=O)c2c1,Potency,[1],inactive
same,Potency,[2],inactive
same,Potency,[3],inactive
same,Potency,[4],inactive
Nc1ccc(C(=O)Oc2ccccc2)c(O)c1,Potency,[1],inactive
same,Potency,[2],inactive
same,Potency,[3],inactive
same,Potency,[4],inactive
CCO[C@H](Cc1ccc(OCCc2ccc(OS(C)(=O)=O)cc2)cc1)C(=O)O,Potency,[1],inactive
same,Potency,[2],inactive
same,Potency,[3],inactive
same,Potency,[4],inactive
Clc1cccc(C(c2ccc3nc[nH]c3c2)n2ccnc2)c1 (stereo not given),Potency,[1],inactive
same,Potency,[2],inactive
same,Potency,[3],inactive
same,Potency,[4],inactive
Cc1cc(O)cc(C)c1Cl,Potency,[1],inactive
same,Potency,[2],inactive
same,Potency,[3],inactive
same,Potency,[4],inactive
CC(C)(C)NCC(O)COc1cccc2c1C[C@H](O)[C@H](O)C2 (stereo not given in full),Potency,[1],inactive
same,Potency,[2],inactive
same,Potency,[3],inactive
same,Potency,[4],inactive
C[N+](C)(C)CCOC(N)=O,Potency,[1],inactive
same,Potency,[2],inactive
same,Potency,[3],inactive
same,Potency,[4],inactive
CCCCCCCCCCCCCCCC(=O)OCCC1CCN(CCCN2c3ccccc3Sc3ccc(S(=O)(=O)N(C)C)cc32)CC1,Potency,[1],inactive
same,Potency,[2],inactive
same,Potency,[3],inactive
same,Potency,[4],inactive
CC[N+](CC)(CC)CCOc1cccc(OCC[N+](CC)(CC)CC)c1OCC[N+](CC)(CC)CC,Potency,[1],inactive
same,Potency,[2],inactive
same,Potency,[3],inactive
same,Potency,[4],inactive
CN1[C@@H]2CC(OC(=O)[C@H](CO)c3ccccc3)C[C@H]1[C@@H]1O[C@@H]12 (stereo not given in full),Potency,[1],inactive
same,Potency,[2],inactive
same,Potency,[3],inactive
same,Potency,[4],inactive
CCCC(=O)O[C@]1(C(=O)COC(=O)CC)CC[C@H]2[C@@H]3CCC4=CC(=O)CC[C@]4(C)[C@H]3[C@@H](O)C[C@@]21C,Potency,[1],inactive
same,Potency,[2],inactive
same,Potency,[3],inactive
same,Potency,[4],inactive
CCCCCCCCCCCCCCCCCC(=O)O,Potency,[1],inactive
same,Potency,[2],inactive
same,Potency,[3],inactive
same,Potency,[4],inactive
CN[C@@H]1CCc2[nH]c3ccc(C(N)=O)cc3c2C1,Potency,[1],inactive
same,Potency,[2],inactive
same,Potency,[3],inactive
same,Potency,[4],inactive
Cc1ncc(CO)c(CO)c1O,Potency,[1],inactive
same,Potency,[2],inactive
same,Potency,[3],inactive
same,Potency,[4],inactive
Cc1cccn2c(=O)c(-c3nnn[nH]3)cnc12,Potency,[1],inactive
same,Potency,[2],inactive
same,Potency,[3],inactive
same,Potency,[4],inactive
CC(=O)NC[C@H]1CN(c2ccc(N3CCOCC3)c(F)c2)C(=O)O1,Potency,[1],inactive
same,Potency,[2],inactive
same,Potency,[3],inactive
same,Potency,[4],inactive
CC(=O)[C@@]1(O)CC[C@H]2[C@@H]3C[C@H](C)C4=CC(=O)C=C[C@]4(C)[C@@]3(F)[C@@H](O)C[C@@]21C,Potency,[1],inactive
same,Potency,[2],inactive
same,Potency,[3],inactive
same,Potency,[4],inactive
S=c1nc[nH]c2nc[nH]c12,Potency,[1],inactive
same,Potency,[2],inactive
same,Potency,[3],inactive
same,Potency,[4],inactive
Nc1nc(/C(=C/CC(=O)O)C(=O)N[C@@H]2C(=O)N3C(C(=O)O)=CCS[C@H]23)cs1,Potency,[1],inactive
same,Potency,[2],inactive
same,Potency,[3],inactive
same,Potency,[4],inactive
O=C(O)COc1nn(Cc2ccccc2)c2ccccc12,Potency,[1],inactive
same,Potency,[2],inactive
same,Potency,[3],inactive
same,Potency,[4],inactive
CO[C@@]1(NC(=O)Cc2cccs2)C(=O)N2C(C(=O)O)=C(COC(N)=O)CS[C@@H]21,Potency,[1],inactive
same,Potency,[2],inactive
same,Potency,[3],inactive
same,Potency,[4],inactive
O=c1[nH]c(=O)n([C@H]2C[C@H](O)[C@@H](CO)O2)cc1I,Potency,[1],inactive
same,Potency,[2],inactive
same,Potency,[3],inactive
same,Potency,[4],inactive
O=C(O)Cc1cccc(-c2cc(CCCCCCc3ccc(O[C@H]4O[C@H](CO)[C@@H](O)[C@H](O)[C@@H]4O)c(-c4cccc(CC(=O)O)c4)c3)ccc2O[C@H]2O[C@H](CO)[C@@H](O)[C@H](O)[C@@H]2O)c1,"activity change, negative = inhibition",[1],-22.9% [at 0.573 µM]
same,outcome,[2],inactive [at 0.573 µM]
same,outcome,[3],inactive [at 0.573 µM]
same,outcome,[4],inactive [at 0.573 µM]
CCCCCCCCCCCCCCCCOP(=O)([O-])OCC[N+](C)(C)C,Potency,[1],14.1 µM (active)
same,Potency,[2],inactive
same,Potency,[3],inactive
same,Potency,[4],inactive
O=P(O)(O)C(O)(Cn1ccnc1)P(=O)(O)O,Potency,[1],inactive
same,Potency,[2],inactive
same,Potency,[3],inactive
same,Potency,[4],inactive
CCN(CC)CCNC(=O)c1cc(S(C)(=O)=O)ccc1OC,Potency,[1],inactive
same,Potency,[2],inactive
same,Potency,[3],inactive
same,Potency,[4],inactive
CC(=O)c1ccc(S(=O)(=O)NC(=O)NC2CCCCC2)cc1,Potency,[1],inactive
same,Potency,[2],inactive
same,Potency,[3],inactive
same,Potency,[4],inactive
